Assay results taken from PubChem BioAssay.
Calls of active or inactive are those of the source.

Key:
[1] = E. coli DRC41 culture turbidity changes, primary screen, E. coli filamentation inducer project, strain DRC41, OD650, 48 h (AID 1152);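 further: E. coli MC1000 strain DRC41 lacking acrAB efflux pump and sulA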; conditions: E. coli DRC41 (acrAB sulA), higher = more signal, called active from +8 up or from −8 down
[2] = small-molecule binders of probe aLefty1, primary screen, biochemical, small-molecule microarray, 635/667 nm fluorescence (AID 1153); conditions: higher = more signal;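 further: score merges spot fluorescence with signal-to-noise ratio from the scanned slide images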
[3] = PSAC antagonists in infected red cells, primary screen, cell-based, P. falciparum Indochina, OD700, 1 h (AID 1154); conditions: P. falciparum Indochina infected RBC osmotic lysis, higher = more signal, called active from +8 up or from −8 down
[4] = PSAC antagonists in infected red cells, primary screen, cell-based, P. falciparum Indochina, OD700, 2 h (AID 1155);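 further: lysis reports solute entry through the parasite surface anion channel PSAC; channel blockers reduce lysis of infected cells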; conditions: P. falciparum Indochina infected erythrocytes, osmotic lysis OD700; higher = more signal, called active from +8 up or from −8 down
[5] = osmotic lysis modulators in infected erythrocytes, primary screen, PSAC antagonist project, cell-based, P. falciparum Indochina, OD700, 3 h (AID 1156); conditions: higher = more signal, called active from +8 up or from −8 down
[6] = PSAC antagonists in infected red cells, primary screen, cell-based, P. falciparum Indochina, OD700, 18 h (AID 1157); conditions: P. falciparum Indochina infected erythrocytes, osmotic lysis OD700, 18 h; higher = more signal, called active from +8 up or from −8 down
[7] = modulators of S6 phosphorylation in cells, primary screen, cell-based, A549, cytoblot, luminescence, serum-stimulated (AID 1158); conditions: A549 phospho-S6 cytoblot, 5 h, higher = more signal;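 further: serum-stimulated A549 lung adenocarcinoma cells; signal is phosphorylated S6 detected by cytoblot immunostaining with HRP secondary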
[8] = target: NADPH oxidase 2 (Homo sapiens) (UniProt P04839); experiment: NOX2-dependent H2O2 signal modulators, primary screen, NOX inhibitor project, cell-based, HEK293-NOX2, PMA-stimulated, Amplex Red fluorescence (AID 1159); conditions: 45 min, higher = more signal, called active from +8 up or from −8 down; further: test concentration not given here
[9] = target: NADPH oxidase 4 (Homo sapiens) (UniProt Q9NPH5); experiment: NOX4-dependent H2O2 signal modulators, primary screen, NOX inhibitor project, cell-based, HEK293-NOX4, tetracycline-induced, Amplex Red fluorescence (AID 1160); conditions: 45 min, higher = more signal, called active from +8 up or from −8 down
[10] = target: NADPH oxidase 5 (Homo sapiens) (UniProt Q96PH1); experiment: NOX5-dependent H2O2 signal modulators, primary screen, NOX inhibitor project, cell-based, HEK293-NOX5, Amplex Red fluorescence (AID 1161); conditions: HEK293-NOX5, ionomycin, 45 min, higher = more signal
[11] = A549 cell viability effects, profiling panel, calcein-AM fluorescence, 48 h, basal (AID 1162); conditions: higher = more signal; further: test concentration not given here
[12] = adipocyte viability effects, profiling panel, cell-based, 3T3-L1 adipocytes, calcein-AM fluorescence, 48 h, basal (AID 1163); conditions: 3T3-L1 adipocytes viability, higher = more signal; further: test concentration not given here
[13] = HepG2 cell viability effects, profiling panel, calcein-AM fluorescence, 48 h, basal (AID 1164); conditions: higher = more signal; further: test concentration not given here
[14] = MM1S cell viability effects, profiling panel, calcein-AM fluorescence, 48 h, basal (AID 1165); conditions: higher = more signal;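 further: viability of MM1S multiple myeloma cells under basal unstimulated conditions; test concentration not given here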
[15] = basal RPMI8226 viability, no added stimulus, profiling panel, cell-based, calcein-AM fluorescence, 48 h, PK04 Diversity Set (AID 1166); conditions: RPMI8226 myeloma viability, higher = more signal;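 further: cells grown under basal conditions without added stimulus; test concentration not given here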
[16] = basal HepG2 mitochondrial membrane potential changes, profiling panel, cell-based, JC-1 fluorescence, 24 h, 100 nL compound (AID 1167); conditions: higher = more signal; further: test concentration not given here
[17] = basal 3T3-L1 adipocyte mitochondrial potential changes, profiling panel, cell-based, JC-1 fluorescence, 3T3-L1 adipocytes, 24 h, 100 nL compound (AID 1168); conditions: JC-1 mitochondrial fluorescence, higher = more signal, called active from +8 up or from −8 down; further: test concentration not given here
[18] = basal RPMI8226 mitochondrial membrane potential changes, profiling panel, cell-based, JC-1 fluorescence, 24 h, 100 nL compound (AID 1169); conditions: RPMI8226 myeloma, JC-1 mitochondrial potential fluorescence, higher = more signal; further: test concentration not given here
[19] = basal MM1S mitochondrial membrane potential changes, profiling panel, cell-based, JC-1 fluorescence, 24 h, 100 nL compound (AID 1170); conditions: higher = more signal; further: test concentration not given here
[20] = A549 lung cancer cell viability effects, profiling panel, resazurin fluorescence, 24 h, PK04 Diversity Set (AID 1171); conditions: higher = more signal, called active from +8 up or from −8 down; further: test concentration not given here

Sequence of NADPH oxidase 2 (Homo sapiens) (P04839 whole entry, looked up): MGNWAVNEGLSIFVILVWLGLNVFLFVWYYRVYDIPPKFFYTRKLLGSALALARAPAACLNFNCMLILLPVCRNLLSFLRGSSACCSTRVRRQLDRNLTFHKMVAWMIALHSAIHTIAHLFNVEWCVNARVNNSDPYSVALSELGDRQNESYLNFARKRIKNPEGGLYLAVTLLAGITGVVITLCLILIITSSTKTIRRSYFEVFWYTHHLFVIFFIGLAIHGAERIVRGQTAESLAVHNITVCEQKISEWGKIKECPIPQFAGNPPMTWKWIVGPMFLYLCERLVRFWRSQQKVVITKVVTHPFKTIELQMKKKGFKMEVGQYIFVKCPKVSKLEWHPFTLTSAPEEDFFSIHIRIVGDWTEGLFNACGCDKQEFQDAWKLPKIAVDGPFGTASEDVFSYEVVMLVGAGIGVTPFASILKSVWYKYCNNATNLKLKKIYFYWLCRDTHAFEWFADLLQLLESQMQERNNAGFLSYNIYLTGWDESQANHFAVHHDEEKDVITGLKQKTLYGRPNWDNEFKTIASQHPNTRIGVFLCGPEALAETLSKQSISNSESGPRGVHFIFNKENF
Sequence of NADPH oxidase 4 (Homo sapiens) (Q9NPH5 whole entry, looked up): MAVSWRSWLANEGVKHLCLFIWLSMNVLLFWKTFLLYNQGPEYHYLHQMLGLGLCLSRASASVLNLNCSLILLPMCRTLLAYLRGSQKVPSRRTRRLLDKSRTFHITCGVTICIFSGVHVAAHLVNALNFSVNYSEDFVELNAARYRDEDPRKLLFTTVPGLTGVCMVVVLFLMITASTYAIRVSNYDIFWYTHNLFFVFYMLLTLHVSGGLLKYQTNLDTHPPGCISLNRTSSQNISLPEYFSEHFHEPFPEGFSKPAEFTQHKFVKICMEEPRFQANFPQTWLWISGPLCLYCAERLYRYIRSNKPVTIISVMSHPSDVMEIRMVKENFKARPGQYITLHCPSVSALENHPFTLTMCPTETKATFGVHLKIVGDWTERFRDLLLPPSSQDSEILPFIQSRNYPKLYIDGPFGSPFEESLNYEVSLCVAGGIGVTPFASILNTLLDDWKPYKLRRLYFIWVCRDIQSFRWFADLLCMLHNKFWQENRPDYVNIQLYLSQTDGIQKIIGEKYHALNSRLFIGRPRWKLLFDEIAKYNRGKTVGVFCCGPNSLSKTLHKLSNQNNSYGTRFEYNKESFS
Sequence of NADPH oxidase 5 (Homo sapiens) (Q96PH1 whole entry, looked up): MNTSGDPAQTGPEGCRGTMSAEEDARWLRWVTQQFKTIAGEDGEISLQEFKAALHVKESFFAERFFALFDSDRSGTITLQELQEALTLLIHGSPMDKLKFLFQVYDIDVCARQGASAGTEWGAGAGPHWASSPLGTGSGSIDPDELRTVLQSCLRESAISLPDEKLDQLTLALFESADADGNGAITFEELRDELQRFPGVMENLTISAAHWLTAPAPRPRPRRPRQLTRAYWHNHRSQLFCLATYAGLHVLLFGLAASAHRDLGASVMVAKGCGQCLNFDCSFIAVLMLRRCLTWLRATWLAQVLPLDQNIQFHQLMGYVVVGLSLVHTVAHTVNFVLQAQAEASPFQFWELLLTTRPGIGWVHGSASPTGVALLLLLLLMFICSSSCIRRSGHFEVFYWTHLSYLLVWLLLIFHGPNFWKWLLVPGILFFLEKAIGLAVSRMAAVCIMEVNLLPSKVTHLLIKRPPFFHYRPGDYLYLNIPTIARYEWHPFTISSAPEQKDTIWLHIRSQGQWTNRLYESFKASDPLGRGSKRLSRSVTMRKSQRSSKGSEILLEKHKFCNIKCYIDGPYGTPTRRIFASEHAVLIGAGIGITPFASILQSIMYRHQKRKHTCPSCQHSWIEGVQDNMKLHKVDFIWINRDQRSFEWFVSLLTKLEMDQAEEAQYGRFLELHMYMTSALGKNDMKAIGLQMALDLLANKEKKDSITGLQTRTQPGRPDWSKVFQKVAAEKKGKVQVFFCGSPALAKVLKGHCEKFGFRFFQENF

SMILES | z-score [1] | composite z-score [2] | z-score [3] | z-score [4] | z-score [5] | z-score [6] | z-score [7] | z-score [8] | z-score [9] | z-score [10] | z-score [11] | z-score [12] | z-score [13] | z-score [14] | z-score [15] | z-score [16] | z-score [17] | z-score [18] | z-score [19] | z-score [20]
CCCCC=C[C@@H](NC(=O)c1ccc(C(F)(F)F)cc1)c1ccccc1 | -1.96 (inactive) | -0.112 | 5.47 (inactive) | 0.895 (inactive) | -0.427 (inactive) | 0.373 (inactive) | -0.0311 | -1.51 (inactive) | -1.37 (inactive) | 1.1 | -1.13 | -1.28 | -0.63 | -0.978 | -2.53 | -1.65 | -1.12 (inactive) | -0.169 | -1.27 | 2.14 (inactive)
C=CCC(OC(C)=O)[C@@H]1[C@@H](N(Cc2ccc(-c3ccccc3)cc2)C(=O)c2ccc(-c3ccccc3)cc2)c2cc(OCCCO)ccc2N1C(=O)c1ccc2ccccc2n1 (stereo not given in full) | 0.803 (inactive) | 0.026 | 0.135 (inactive) | 0.078 (inactive) | -0.452 (inactive) | -0.033 (inactive) | 0.364 | 1.18 (inactive) | 1.33 (inactive) | 1.17 | 0.393 | 0.167 | 0.486 | -0.265 | -0.189 | 2.22 | -0.124 (inactive) | -0.742 | -0.133 | 1.67 (inactive)
CCOC(=O)C[C@H]1[C@H](OC(=O)c2ccc(-c3ccccc3)cc2)[C@@H](NC(=O)c2ccc3ccccc3c2)c2cc(OCCCO)ccc2N1C(=O)c1ccccc1 | -0.966 (inactive) | 0.0691 | 0.398 (inactive) | 0.134 (inactive) | -0.337 (inactive) | 0.407 (inactive) | 0.263 | -2.38 (inactive) | -1.62 (inactive) | -0.532 | -0.9 | 0.237 | -0.307 | -0.438 | -0.322 | 0.762 | -0.0421 (inactive) | 0.483 | -0.108 | 0.231 (inactive)
CCOC(=O)C1=CC[C@@H](c2ccccc2)N(S(=O)(=O)c2ccc(C)cc2)[C@H]1C#N | -0.355 (inactive) | -0.081 | 2.97 (inactive) | 1.91 (inactive) | -0.157 (inactive) | 0.999 (inactive) | -0.769 | 0.426 (inactive) | 0.122 (inactive) | -0.116 | -0.97 | -0.84 | -0.139 | -3.21 | -2.32 | -0.858 | -1.04 (inactive) | -0.441 | -2.33 | 0.172 (inactive)
C=CC[C@]1(C(=O)N(C)C)COC(c2ccc(OCCCO)cc2)=N1 | -2.4 (inactive) | 0.0087 | 8.04 (active) | 0.627 (inactive) | 2.32 (inactive) | 0.0256 (inactive) | 0.116 | -0.898 (inactive) | -0.581 (inactive) | -2.06 | 0.345 | 0.911 | -0.8 | -0.424 | 0.304 | -1.26 | -0.133 (inactive) | -0.676 | 1.23 | -0.497 (inactive)
CC1(C)OC[C@@]23C=C(Br)[C@@H](C[C@H]12)[C@@]1(CO1)C3=O | -0.68 (inactive) | 0.0557 | -0.396 (inactive) | 0.355 (inactive) | 0.0349 (inactive) | -0.0371 (inactive) | -0.552 | 0.173 (inactive) | 0.63 (inactive) | -0.278 | 0.0066 | -0.588 | -0.0344 | -0.229 | -0.215 | -0.973 | 0.228 (inactive) | 0.855 | -0.151 | -0.843 (inactive)
COC(=O)c1c(CC[C@@H](CO)NC(=O)N[C@@H](Cc2ccccc2)Cn2cc(-c3cncn3C)nn2)oc(C(C)=O)c1C(=O)OC | 0.922 (inactive) | -0.147 | 1.49 (inactive) | -0.182 (inactive) | 1.29 (inactive) | -0.277 (inactive) | 1.22 | -5.64 (inactive) | -2.01 (inactive) | -3.3 | -0.184 | 1.15 | -0.382 | 0.732 | -1.81 | -0.321 | 0.724 (inactive) | -0.442 | -0.322 | -0.208 (inactive)
CN(C)CCCCNC(=O)[C@H]1C[C@H]2C(=O)N[C@@H](Cc3ccccc3)C(=O)N2[C@H]1c1cccc(OCCO)c1 | 2.11 (inactive) | 0.0751 | 2.68 (inactive) | -0.546 (inactive) | -0.282 (inactive) | -1.43 (inactive) | 0.331 | 0.693 (inactive) | 0.863 (inactive) | 1.43 | -0.411 | -0.0901 | 0.219 | 0.642 | 0.826 | 0.17 | -0.259 (inactive) | 0.264 | -0.396 | 1.12 (inactive)
